This is one part of a sample in which the strongest signals are shown more often than they occur.
Legend:
Assay in all cases: glycan array binding signal (z-score within array); higher = stronger binding
Conditions in all cases: glycan notation: IUPAC condensed, linker removed
Fuc(a1-2)Gal(b1-3)GalNAc = molecular target: Fuc(a1-2)Gal(b1-3)GalNAc
Procedure, shortened: (§1)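 Arrays were curated from the Consortium for Functional Glycomics database, 3228 in total, and kept only where the protein sequence was available. Binding is expressed as a within-array Z-score. This score was averaged across arrays of the same protein sequence at different concentrations or buffers and across linkers, and negative values can be read as non-binding.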

[1] = molecular target: Fuc(a1-2)Gal(b1-3)GlcNAc(b1-2)Man(a1-3)[Fuc(a1-2)Gal(b1-3)GlcNAc(b1-2)Man(a1-6)]Man(b1-4)GlcNAc(b1-4)GlcNAc
Procedure, shortened: as §1

[2] = molecular target: Fuc(a1-2)Gal(b1-3)GlcNAc(b1-2)Man(a1-3)[Fuc(a1-2)Gal(b1-3)GlcNAc(b1-2)Man(a1-6)]Man(b1-4)GlcNAc(b1-4)[Fuc(a1-6)]GlcNAc
Procedure, shortened: as §1

[3] = molecular target: Fuc(a1-2)Gal(b1-3)[Fuc(a1-4)]GlcNAc(b1-2)Man(a1-3)[Fuc(a1-2)Gal(b1-3)[Fuc(a1-4)]GlcNAc(b1-2)Man(a1-6)]Man(b1-4)GlcNAc(b1-4)GlcNAc
Procedure, shortened: as §1

[4] = molecular target: Fuc(a1-2)Gal(b1-4)Fuc(a1-3)]GlcNAc(b1-2)Man(a1-3)[Fuc(a1-2)Gal(b1-4)[Fuc(a1-3)]GlcNAc(b1-2)Man(a1-6)]Man(b1-4)GlcNAc(b1-4)GlcNAc
Procedure, shortened: as §1

[5] = molecular target: Fuc(a1-2)Gal(b1-4)[Fuc(a1-3)]GlcNAc(b1-3)GalNAc
Procedure, shortened: as §1

[6] = molecular target: Fuc(a1-2)[GalNAc(a1-3)]Gal(b1-3)GalNAc(b1-3)Gal(a1-4)Gal(b1-4)Glc
Procedure, shortened: as §1

[7] = molecular target: Fuc(a1-2)[GalNAc(a1-3)]Gal(b1-4)GlcNAc(b1-3)GalNAc
Procedure, shortened: as §1

[8] = molecular target: Fuc(a1-2)[GalNAc(a1-3)]Gal(b1-4)[Fuc(a1-3)]GlcNAc
Procedure, shortened: as §1

[9] = molecular target: Fuc(a1-3)[Gal3S(b1-4)]GlcNAc6S
Procedure, shortened: as §1

[10] = molecular target: Fuc(a1-3)[GalNAc(b1-4)]GlcNAc
Procedure, shortened: as §1

[11] = molecular target: Gal(a1-3)Gal(b1-4)GlcNAc(b1-2)Man
Procedure, shortened: as §1

[12] = molecular target: Gal(a1-3)Gal(b1-4)GlcNAc(b1-6)GalNAc
Procedure, shortened: as §1

[13] = molecular target: Gal(a1-3)[Gal(a1-4)]Gal(b1-4)GlcNAc
Procedure, shortened: as §1

Gal(a1-6)Glc = molecular target: Gal(a1-6)Glc
Procedure, shortened: as §1

[14] = molecular target: Gal(b1-3)GalNAc(b1-4)[Neu5Ac(a2-3)]Gal(b1-4)Glc
Procedure, shortened: as §1

[15] = molecular target: Gal(b1-3)GlcNAc(b1-3)Gal(b1-4)GlcNAc(b1-2)[Gal(b1-3)GlcNAc(b1-3)Gal(b1-4)GlcNAc(b1-6)]Man(a1-6)[Gal(b1-3)GlcNAc(b1-3)Gal(b1-4)GlcNAc(b1-2)Man(a1-3)]Man(b1-4)GlcNAc(b1-4)[Fuc(a1-6)]GlcNAc
Procedure, shortened: as §1

[16] = molecular target: Gal(b1-3)GlcNAc(b1-3)GalNAc
Procedure, shortened: as §1

[17] = molecular target: Gal(b1-3)[Fuc(a1-4)]GlcNAc(b1-3)Gal(b1-4)GlcNAc
Procedure, shortened: as §1

[18] = molecular target: Gal(b1-4)GlcNAc(b1-2)Man(a1-3)[Gal(b1-4)GlcNAc(b1-2)Man(a1-6)]Man(b1-4)GlcNAc(b1-4)GlcNAc
Procedure, shortened: as §1

[19] = molecular target: Gal(b1-4)GlcNAc(b1-2)Man(a1-3)[GlcNAc(b1-2)Man(a1-6)]Man(b1-4)GlcNAc(b1-4)GlcNAc
Procedure, shortened: as §1

[20] = molecular target: Gal(b1-4)GlcNAc(b1-2)Man(a1-3)[GlcNAc(b1-4)][Gal(b1-4)GlcNAc(b1-2)Man(a1-6)]Man(b1-4)GlcNAc(b1-4)GlcNAc
Procedure, shortened: as §1

[21] = molecular target: Gal(b1-4)GlcNAc(b1-2)[Gal(b1-4)GlcNAc(b1-4)]Man(a1-3)[GlcNAc(b1-4)][Gal(b1-4)GlcNAc(b1-2)[Gal(b1-4)GlcNAc(b1-6)]Man(a1-6)]Man(b1-4)GlcNAc(b1-4)[Fuc(a1-6)]GlcNAc
Procedure, shortened: as §1

[22] = molecular target: Gal(b1-4)GlcNAc(b1-3)Gal(b1-4)GlcNAc(b1-2)[Gal(b1-4)GlcNAc(b1-3)Gal(b1-4)GlcNAc(b1-6)]Man(a1-6)[Gal(b1-4)GlcNAc(b1-3)Gal(b1-4)GlcNAc(b1-2)Man(a1-3)]Man(b1-4)GlcNAc(b1-4)GlcNAc
Procedure, shortened: as §1

[23] = molecular target: Gal(b1-4)GlcNAc(b1-3)Gal(b1-4)GlcNAc(b1-2)[Gal(b1-4)GlcNAc(b1-3)Gal(b1-4)GlcNAc(b1-6)]Man(a1-6)[Gal(b1-4)GlcNAc(b1-3)Gal(b1-4)GlcNAc(b1-2)Man(a1-3)]Man(b1-4)GlcNAc(b1-4)[Fuc(a1-6)]GlcNAc
Procedure, shortened: as §1

[24] = molecular target: Gal(b1-4)GlcNAc(b1-3)Gal(b1-4)GlcNAc(b1-3)Gal(b1-4)GlcNAc(b1-3)Gal(b1-4)GlcNAc(b1-2)Man(a1-3)[Gal(b1-4)GlcNAc(b1-3)Gal(b1-4)GlcNAc(b1-3)Gal(b1-4)GlcNAc(b1-3)Gal(b1-4)GlcNAc(b1-2)Man(a1-6)]Man(b1-4)GlcNAc(b1-4)[Fuc(a1-6)]GlcNAc
Procedure, shortened: as §1

[25] = molecular target: Gal(b1-4)GlcNAc(b1-3)Gal(b1-4)GlcNAc(b1-3)Gal(b1-4)GlcNAc(b1-3)Gal(b1-4)GlcNAc(b1-3)Gal(b1-4)GlcNAc(b1-2)Man(a1-3)[Gal(b1-4)GlcNAc(b1-3)Gal(b1-4)GlcNAc(b1-3)Gal(b1-4)GlcNAc(b1-3)Gal(b1-4)GlcNAc(b1-3)Gal(b1-4)GlcNAc(b1-2)Man(a1-6)]Man(b1-4)GlcNAc(b1-4)GlcNAc
Procedure, shortened: as §1

B1: LlpA1 (Pseudomonas fluorescens), Q4KHC3 (protein)
chain: MGSSHHHHHHSSGLVPRGSHMAWIRYDFTDNGSSVLPARYYMAPNQYLQSPNKRFKLLFQADGNLALYDGAQLAWVADQNTPFTNVSKGNKKDPMMVFMNYGFVLDDPLRGRIWSTTPSDPTMGSREDASLRAFTQVQDDGNIVTVDTIPHWYAPNGRVFTPAVGAAMIIGGTTELVPGQFYSAGEHSLVFQGDGNLVVYGPNSSVIWATYTQNKGGVRCVMQEDGNLVIYAANNGVVWQSGTGGHPGATIRLQANGSFTIVTERPVWARFGYTPTIKPPRVFYPDHKWKTGSYTWNNVF
B1 was tested, and the “glycan array binding signal (z-score)” value (Fuc(a1-2)Gal(b1-3)GalNAc) was -0.757, the “glycan array binding signal (z-score)” value [1] was 3.75 and the “glycan array binding signal (z-score)” value [2] was -0.133. For the same binder, the “glycan array binding signal (z-score)” value [3] was 3.21, the “glycan array binding signal (z-score)” value [4] was 3.1 and the “glycan array binding signal (z-score)” value [5] was 2.56. For the same binder, the “glycan array binding signal (z-score)” value [6] was 0.171, the “glycan array binding signal (z-score)” value [7] was -0.468 and the “glycan array binding signal (z-score)” value [8] was 0.114. The “glycan array binding signal (z-score)” value [9] was -0.653, the “glycan array binding signal (z-score)” value [10] was -0.611 and the “glycan array binding signal (z-score)” value [11] was -0.521. The “glycan array binding signal (z-score)” value [12] was 0.065, the “glycan array binding signal (z-score)” value [13] was 2.71 and the “glycan array binding signal (z-score)” value (Gal(a1-6)Glc) was 0.047. For the same binder, the “glycan array binding signal (z-score)” value [14] was -0.058, the “glycan array binding signal (z-score)” value [15] was 0.631 and the “glycan array binding signal (z-score)” value [16] was -0.529. For the same binder, the “glycan array binding signal (z-score)” value [17] was -0.53, the “glycan array binding signal (z-score)” value [18] was -0.071 and the “glycan array binding signal (z-score)” value [19] was 0.504. The “glycan array binding signal (z-score)” value [20] was -0.797, the “glycan array binding signal (z-score)” value [21] was 2.29 and the “glycan array binding signal (z-score)” value [22] was 2.3. For the same binder, the “glycan array binding signal (z-score)” value [23] was 1.19, the “glycan array binding signal (z-score)” value [24] was 1.12 and the “glycan array binding signal (z-score)” value [25] was 2.15.
